Reference: PubChem BioAssay (EPA / NIEHS)
Some compounds were tested as several samples or in several runs, with calls that do not always agree. Calls of active or inactive are those of the source. How the source made its calls: active means hit-call score of the fitted dose curve at least 0.9, where 1 is the maximum; inactive means score below 0.9.

Tests used:
Settings in all cases: mRNA level, 48 h; actives raise or lower the signal
[1] = read-out: Nuclear factor NF-kappa-B p105 subunit (Homo sapiens) (UniProt P19838); assay: LTEA_HepaRG_NFKB1: Life Technologies and Expression Analysis (LTEA) Assay for Nuclear Factor Kappa B Subunit 1 (NFKB1) using HepaRG (AID 2283521)
Procedure, shortened: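 NFKB1 transcript was measured by TaqMan qRT-PCR on Fluidigm arrays, normalised to three housekeeping genes and fitted in both directions against 0.5% DMSO. HepaRG cells were dosed in duplicate for 48 h in serum-free induction medium, eight half-log steps from 100 uM.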

[2] = read-out: Protein phosphatase 2A (PPP2R4), PTPA (gene 5524); assay: LTEA_HepaRG_PPP2R4: Life Technologies and Expression Analysis (LTEA) Assay for Protein phosphatase 2A (PPP2R4) using HepaRG (AID 2283522)
Procedure, shortened: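 Readout is PPP2R4 transcript level by microfluidic qRT-PCR after 48 h chemical treatment of human HepaRG liver cells. Concentrations spanned 100 uM downward in half-log steps; gain or loss of signal was fitted relative to DMSO.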

[3] = read-out: Phosphatase and tensin (PTEN), PTEN (gene 5728); assay: LTEA_HepaRG_PTEN: Life Technologies and Expression Analysis (LTEA) Assay for Phosphatase and tensin (PTEN) using HepaRG (AID 2283523)
Procedure, shortened: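 HepaRG cells, 48 h after plating, exposed in duplicate for 48 h in serum-free induction medium to 8 half-log concentrations up to 100 uM (0.5% DMSO). PTEN mRNA by qRT-PCR, normalized to ACTB, GAPDH, POLR2A; bidirectional fit versus DMSO.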

[4] = read-out: solute carrier (SLC22A1), SLC22A1 (gene 6580); assay: LTEA_HepaRG_SLC22A1: Life Technologies and Expression Analysis (LTEA) Assay for solute carrier (SLC22A1) using HepaRG (AID 2283524)
Procedure, shortened: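 Differentiated human HepaRG cells in serum-free induction medium, exposed 48 h in duplicate to 8-point half-log series from 100 µM top in 0.5% DMSO. SLC22A1 mRNA by TaqMan qRT-PCR normalized to ACTB, GAPDH, POLR2A; bidirectional fit versus DMSO.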

[5] = read-out: Pyruvate Dehydrogenase Kinase 4 (PDK4), PDK4 (gene 5166); assay: LTEA_HepaRG_PDK4: Life Technologies and Expression Analysis (LTEA) Assay for Pyruvate Dehydrogenase Kinase 4 (PDK4) using HepaRG (AID 2283525)
Procedure, shortened: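 HepaRG cells plated 48 h, then switched to serum-free induction medium and exposed in duplicate for 48 h to 8 half-log concentrations from 100 uM in 0.5% DMSO. PDK4 mRNA measured by qRT-PCR, normalized to ACTB, GAPDH and POLR2A; bidirectional fit versus DMSO.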

[6] = read-out: NAD(P)H dehydrogenase [quinone] 1 (NQO1), NQO1 (gene 1728); assay: LTEA_HepaRG_NQO1: Life Technologies and Expression Analysis (LTEA) Assay for NAD(P)H dehydrogenase [quinone] 1 (NQO1) using HepaRG (AID 2283526)
Procedure, shortened: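 HepaRG, 48 h post-plating → serum-free induction medium → test chemical 48 h (duplicate, 100 uM top, half-log x8, 0.5% DMSO) → RNA isolation → qRT-PCR, ACTB/GAPDH/POLR2A normalization; bidirectional curve fit vs DMSO baseline.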

[7] = read-out: Nuclear factor erythroid 2-related factor 2 (Homo sapiens) (UniProt Q16236); assay: LTEA_HepaRG_NFE2L2: Life Technologies and Expression Analysis (LTEA) Assay for Nuclear factor erythroid 2-related factor 2 (NFE2L2) Transcription Factor using HepaRG (AID 2283527)
Procedure, shortened: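 Differentiated human HepaRG cells, serum-free induction medium, exposed 48 h in duplicate to eight half-log concentrations up to 100 uM in 0.5% DMSO. NFE2L2 mRNA by Fluidigm TaqMan qRT-PCR, normalised to ACTB, GAPDH, POLR2A; bidirectional change versus DMSO.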

[8] = read-out: succinate dehydrogenase complex iron sulfur subunit B (SDHB), SDHB (gene 6390); assay: LTEA_HepaRG_SDHB: Life Technologies and Expression Analysis (LTEA) Assay for succinate dehydrogenase complex iron sulfur subunit B (SDHB) using HepaRG (AID 2283528)
Procedure, shortened: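 SDHB transcript level read by TaqMan qRT-PCR, housekeeping-normalised (ACTB, GAPDH, POLR2A), after 48 h chemical treatment of plated HepaRG cells; eight concentrations top 100 uM, half-log steps, 0.5% DMSO, duplicates; fitted both directions against DMSO.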

[9] = read-out: Signal transducer and activator of transcription 3 (Homo sapiens) (UniProt P40763); assay: LTEA_HepaRG_STAT3: Life Technologies and Expression Analysis (LTEA) Assay for Signal transducer and activator of transcription (STAT3) using HepaRG (AID 2283529)
Procedure, shortened: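 Differentiated HepaRG cells, serum-free induction medium, dosed 48 h in duplicate, 8 half-log concentrations from 100 uM in 0.5% DMSO. STAT3 mRNA by qRT-PCR, normalised to ACTB, GAPDH, POLR2A; bidirectional fit versus DMSO.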

[10] = read-out: sulfotransferase 2A1 (SULT2A1), SULT2A1 (gene 6822); assay: LTEA_HepaRG_SULT2A1: Life Technologies and Expression Analysis (LTEA) Assay for sulfotransferase 2A1 (SULT2A1) using HepaRG (AID 2283531)
Procedure, shortened: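 Gene-expression endpoint in a human liver cell line: SULT2A1 mRNA change after 48 h chemical treatment, curves fitted in both directions relative to 0.5% DMSO vehicle. Concentrations spanned eight half-log steps from 100 uM.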

Measured: AC50

Sequence of Signal transducer and activator of transcription 3 (Homo sapiens) (P40763 whole entry, looked up): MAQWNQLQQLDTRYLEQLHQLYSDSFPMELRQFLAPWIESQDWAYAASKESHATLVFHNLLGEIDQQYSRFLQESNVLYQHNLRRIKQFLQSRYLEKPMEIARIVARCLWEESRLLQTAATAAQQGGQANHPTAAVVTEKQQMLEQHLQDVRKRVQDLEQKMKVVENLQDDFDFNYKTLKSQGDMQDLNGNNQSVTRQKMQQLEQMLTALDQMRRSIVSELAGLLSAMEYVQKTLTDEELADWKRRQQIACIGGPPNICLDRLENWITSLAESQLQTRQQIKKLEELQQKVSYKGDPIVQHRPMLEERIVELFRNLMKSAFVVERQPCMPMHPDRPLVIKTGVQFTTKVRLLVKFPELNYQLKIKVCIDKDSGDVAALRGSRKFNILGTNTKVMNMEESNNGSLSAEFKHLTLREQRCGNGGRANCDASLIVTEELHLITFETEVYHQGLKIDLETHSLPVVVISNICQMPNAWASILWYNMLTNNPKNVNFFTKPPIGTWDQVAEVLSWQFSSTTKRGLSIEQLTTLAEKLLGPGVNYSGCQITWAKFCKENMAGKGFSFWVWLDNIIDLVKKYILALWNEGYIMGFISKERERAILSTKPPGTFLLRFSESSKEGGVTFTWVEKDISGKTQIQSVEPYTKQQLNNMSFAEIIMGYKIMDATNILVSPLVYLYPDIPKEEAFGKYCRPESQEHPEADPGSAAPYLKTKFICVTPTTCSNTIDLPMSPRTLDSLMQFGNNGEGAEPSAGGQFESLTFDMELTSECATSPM
Sequence of Nuclear factor erythroid 2-related factor 2 (Homo sapiens) (Q16236 whole entry, looked up): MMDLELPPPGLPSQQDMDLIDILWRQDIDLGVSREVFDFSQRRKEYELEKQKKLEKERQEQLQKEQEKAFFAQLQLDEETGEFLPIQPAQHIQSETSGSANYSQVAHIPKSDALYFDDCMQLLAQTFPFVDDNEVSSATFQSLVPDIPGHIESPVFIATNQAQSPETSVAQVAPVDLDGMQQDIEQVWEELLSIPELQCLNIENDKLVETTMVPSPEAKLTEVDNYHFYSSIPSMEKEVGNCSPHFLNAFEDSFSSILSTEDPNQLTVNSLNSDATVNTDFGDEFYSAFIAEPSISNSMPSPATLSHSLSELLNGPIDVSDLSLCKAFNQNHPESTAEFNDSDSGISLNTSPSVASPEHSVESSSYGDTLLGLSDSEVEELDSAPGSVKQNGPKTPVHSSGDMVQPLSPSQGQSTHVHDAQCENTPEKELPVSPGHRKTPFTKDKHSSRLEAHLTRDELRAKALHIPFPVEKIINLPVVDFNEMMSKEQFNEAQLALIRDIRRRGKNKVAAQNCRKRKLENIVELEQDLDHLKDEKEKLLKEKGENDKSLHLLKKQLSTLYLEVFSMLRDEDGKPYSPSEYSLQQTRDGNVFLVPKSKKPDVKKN
Sequence of Nuclear factor NF-kappa-B p105 subunit (Homo sapiens) (P19838 whole entry, looked up): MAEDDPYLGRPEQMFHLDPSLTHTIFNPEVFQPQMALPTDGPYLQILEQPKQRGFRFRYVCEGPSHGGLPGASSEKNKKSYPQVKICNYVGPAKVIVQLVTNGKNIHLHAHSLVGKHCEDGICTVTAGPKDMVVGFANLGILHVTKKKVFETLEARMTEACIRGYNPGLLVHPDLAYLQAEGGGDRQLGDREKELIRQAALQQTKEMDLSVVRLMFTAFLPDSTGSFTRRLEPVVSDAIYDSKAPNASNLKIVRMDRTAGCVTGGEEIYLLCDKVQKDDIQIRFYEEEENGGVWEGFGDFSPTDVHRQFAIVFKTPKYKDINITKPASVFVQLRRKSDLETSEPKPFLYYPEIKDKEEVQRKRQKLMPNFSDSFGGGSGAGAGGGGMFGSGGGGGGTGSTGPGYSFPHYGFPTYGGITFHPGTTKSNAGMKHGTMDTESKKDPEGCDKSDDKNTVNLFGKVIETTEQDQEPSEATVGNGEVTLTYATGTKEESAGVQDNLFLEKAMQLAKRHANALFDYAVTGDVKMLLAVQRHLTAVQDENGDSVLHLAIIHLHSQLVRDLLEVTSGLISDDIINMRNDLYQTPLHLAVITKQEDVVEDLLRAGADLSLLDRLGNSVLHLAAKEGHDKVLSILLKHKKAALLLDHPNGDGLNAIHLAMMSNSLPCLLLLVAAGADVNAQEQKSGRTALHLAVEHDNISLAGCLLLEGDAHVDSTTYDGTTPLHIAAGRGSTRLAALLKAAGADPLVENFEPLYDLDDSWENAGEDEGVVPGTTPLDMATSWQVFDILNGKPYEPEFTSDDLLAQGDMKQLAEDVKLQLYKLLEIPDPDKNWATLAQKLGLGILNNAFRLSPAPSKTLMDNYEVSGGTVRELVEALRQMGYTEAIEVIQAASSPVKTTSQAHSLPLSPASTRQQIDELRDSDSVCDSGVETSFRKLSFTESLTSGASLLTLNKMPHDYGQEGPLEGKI

O=C(O)C(F)(F)C(F)(F)C(F)(F)C(F)(F)C(F)(F)C(F)(F)F
inactive: [1] | [2] | [3] | [4] | [6] | [7] | [8] | [9] | [10]
active: [5] 35.6 µM

CC(=O)[O][Hg][c]1ccccc1
active: [1] 23.2 µM | [2] 28 µM | [3] 69.5 µM | [4] 2.33 µM | [5] 13.1 µM | [6] 12.3 µM | [7] 23.4 µM | [8] 26.2 µM | [9] 17 µM | [10] 17.6 µM

CC(C)(C)c1cc(O)ccc1O
inactive: [1] | [2] | [3] | [4] | [5] | [6] | [7] | [8] | [9] | [10]

CCOP(=S)(OCC)SCSP(=S)(OCC)OCC
inactive: [1] | [2] | [3] | [4] | [6] | [7] | [8] | [9] | [10]
active: [5] 20.4 µM

O=C(Nc1ccc2[nH]ccc2c1)c1cc2cc(F)ccc2n1Cc1cccc(F)c1
inactive: [1] | [2] | [3] | [6] | [8] | [9]
active: [4] 39.5 µM | [5] 89.3 µM | [7] 47.1 µM | [10] 31.8 µM

C=C(C)C(=O)[O][Sn]([CH2]CCC)([CH2]CCC)[CH2]CCC
active: [1] 94.9 µM | [3] 15.8 µM | [4] 2.7 µM | [5] 1.18 µM | [6] 9.2 µM | [7] 61.3 µM | [8] 94.1 µM | [10] 76.9 µM
inactive: [2] | [9]

Cn1sc(Cl)cc1=O
inactive: [1] | [2] | [3] | [4] | [5] | [6] | [7] | [8] | [9] | [10]

CCN1CCC2(CC1)COc1cc3c(cc12)N(C(=O)c1ccc(-c2ccc(-c4nnc(C)o4)cc2C)cc1)CC3
active: [1] 46.8 µM | [2] 21.8 µM | [3] 22.7 µM | [4] 22.9 µM | [5] 28.4 µM | [8] 24.8 µM | [9] 13.7 µM | [10] 75.3 µM
inactive: [6] | [7]

CCOP(=S)(OCC)Oc1nc(Cl)c(Cl)cc1Cl
inactive: [1] | [2] | [3] | [4] | [5] | [6] | [7] | [8] | [9] | [10]

ClC1(Cl)C2(Cl)C3(Cl)C4(Cl)C(Cl)(Cl)C5(Cl)C3(Cl)C1(Cl)C5(Cl)C24Cl (centres undefined)
active: [5] 16.8 µM
inactive: [2] | [3] | [4] | [6] | [7] | [8] | [9] | [10]

O=C1C2(Cl)C3(Cl)C4(Cl)C(Cl)(Cl)C5(Cl)C3(Cl)C1(Cl)C5(Cl)C24Cl (centres undefined)
active: [2] 15.8 µM | [4] 19.3 µM | [5] 92.7 µM | [7] 92.1 µM | [8] 91.6 µM | [9] 93.1 µM | [10] 93.5 µM
inactive: [1] | [3] | [6]

C=CC(=O)OCCCCCC(C)C
inactive: [1] | [2] | [3] | [4] | [5] | [6] | [7] | [8] | [9] | [10]

NC(=O)O
inactive: [1] | [2] | [3] | [4] | [5] | [6] | [7] | [8] | [9] | [10]

O=C(O)C(Cl)(Cl)Cl
inactive: [2] | [3] | [4] | [5] | [6] | [7] | [8] | [9] | [10]

C[C@@H]1C[C@@H]([C@H](O)CC2CC(=O)NC(=O)C2)C(=O)[C@@H](C)C1
active: [1] 17.6 µM | [2] 0.636 µM | [3] 87.6 µM | [4] 8.29 µM | [5] 31.9 µM | [6] 29.3 µM | [7] 30.3 µM | [8] 50 µM | [9] 15.6 µM | [10] 48.9 µM

CC(C)(c1ccccc1)c1ccc(O)c(C(C)(C)c2ccccc2)c1
inactive: [1] | [2] | [3] | [5] | [6] | [8] | [9]
active: [4] 65.4 µM | [7] 50 µM | [10] 86.3 µM

CCC(C)(C)c1ccc(O)c(C(C)(C)CC)c1
inactive: [1] | [2] | [3] | [4] | [5] | [6] | [7] | [8] | [9] | [10]

CCC(=O)C(CC(C)N(C)C)(c1ccccc1)c1ccccc1 (centres undefined)
inactive: [2] | [3] | [4] | [5] | [6] | [7] | [8] | [9] | [10]

Oc1cccc2cccnc12
inactive: [2] | [3] | [4] | [5] | [6] | [7] | [8] | [9] | [10]

ClCC(Cl)CCl
inactive: [2] | [3] | [4] | [5] | [7] | [8] | [9] | [10]

O=c1[nH]c(=O)[nH]c(=O)[nH]1
inactive: [1] | [2] | [3] | [4] | [5] | [6] | [7] | [8] | [9] | [10]

CC(C)(C)CC(C)(C)c1ccc(O)cc1
inactive: [1] | [2] | [3] | [4] | [5] | [6] | [7] | [8] | [9] | [10]

Cc1ccccc1N
inactive: [1] | [2] | [3] | [4] | [5] | [6] | [7] | [8] | [9] | [10]

CC12CC1(C)C(=O)N(c1cc(Cl)cc(Cl)c1)C2=O (centres undefined)
inactive: [1] | [2] | [3] | [6] | [7] | [8] | [9]
active: [4] 11.2 µM | [5] 16.2 µM

CCCCCCCCc1ccc(O)cc1
inactive: [1] | [2] | [3] | [4] | [6] | [7] | [8] | [9] | [10]
active: [5] 69.3 µM

CN(C)N=O
inactive: [1] | [2] | [3] | [4] | [5] | [6] | [7] | [8] | [9] | [10]

C[C@]12CCC(=O)C[C@@H]1CC[C@@H]1[C@@H]2CC[C@]2(C)[C@@H](O)CC[C@@H]12
inactive: [1] | [2] | [3] | [4] | [5] | [6] | [7] | [8] | [9] | [10]

O=[N+]([O-])c1ccc(O)c([N+](=O)[O-])c1
active: [1] 13 µM | [2] 13.1 µM | [3] 31.8 µM | [4] 25.2 µM | [5] 11.8 µM | [6] 12.7 µM | [7] 12.7 µM | [8] 13 µM | [9] 12.8 µM | [10] 17.7 µM

O=C(O)C(F)(F)C(F)(F)C(F)(F)C(F)(F)C(F)(F)C(F)(F)C(F)(F)C(F)(F)C(F)(F)C(F)(F)F
inactive: [1] | [2] | [3] | [5] | [6] | [7] | [8] | [9]
active: [10] 47.8 µM

CC(C)(OO)c1ccccc1
inactive: [1] | [2] | [3] | [4] | [5] | [6] | [7] | [8] | [9] | [10]

COc1cc(-c2ccc(N)c(OC)c2)ccc1N
active: [4] 50 µM | [7] 50 µM
inactive: [1] | [2] | [3] | [4] | [5] | [6] | [7] | [8] | [9] | [10]
